# From PubChem BioAssay
# Rows were chosen to be rich in hits. Some 5.9% of all compounds tested hit in one or more screens of this group.
# RORgamma inh: blocks mouse ROR gamma transcriptional activity | Potency, µM (top dose mostly 53.6 µM), inactives show at the highest dose activity change, negative = inhibition, actives largely listed as inhibitors | P51450 | hit rate 5.4% among 310,000 | Drosophila S2 Gal4-RORgamma UAS-luciferase reporter, 20 h | AID 2551; also: potency is read from the fitted curve at half-maximal effect; nearly all actives have a fitted effect of over 60% in size
#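 A Gal4/UAS one-hybrid system in insect cells: metallothionein-promoter Gal4–ROR gamma fusion plus Photinus luciferase reporter. Copper sulfate 700 uM final, 20 hr ambient incubation, luminescent detection after 10 min with reagent.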
# TrxR1 substrate: substrates of rat thioredoxin reductase 1. Potency, µM (doses to about 114 µM), inactives show at the top dose activity change, negative = substrate turnover. AID 588456. hit rate 0.01% among 390,000. O89049. purified TrxR1 substrate turnover, NADPH consumption readout; also: potency is read from the fitted curve at half-maximal effect; nearly all actives have a fitted effect of over 50% in size
# Target sequence (O89049 whole entry, looked up): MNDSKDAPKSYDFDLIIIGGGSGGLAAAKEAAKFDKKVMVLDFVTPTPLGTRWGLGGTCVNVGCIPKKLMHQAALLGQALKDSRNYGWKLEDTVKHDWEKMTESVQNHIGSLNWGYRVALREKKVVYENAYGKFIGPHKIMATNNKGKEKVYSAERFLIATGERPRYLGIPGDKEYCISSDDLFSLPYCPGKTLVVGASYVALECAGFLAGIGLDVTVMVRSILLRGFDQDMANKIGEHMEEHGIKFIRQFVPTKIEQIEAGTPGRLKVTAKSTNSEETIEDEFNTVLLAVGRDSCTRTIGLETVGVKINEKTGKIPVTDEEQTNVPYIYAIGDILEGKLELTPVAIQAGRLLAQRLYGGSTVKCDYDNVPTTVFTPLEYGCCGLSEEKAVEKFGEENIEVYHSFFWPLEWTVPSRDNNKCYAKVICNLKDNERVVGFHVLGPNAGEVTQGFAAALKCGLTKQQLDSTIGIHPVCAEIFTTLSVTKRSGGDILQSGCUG
#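 Rat TrxR1, dispensed at 90 nM, was prereduced with 400 uM NADPH (final) for 5 min at ~22 deg C, then incubated with compound 15 min before 400 uM selenite. A first-read NADPH fluorescence drop versus no-compound background flagged substrates.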
# VP16 counter: counter-screen for ROR gamma inhibitors: Gal4-VP16 reporter; Potency, µM (doses to about 53.6 µM), inactives show at the highest dose activity, negative = inhibition, hits mostly inhibitors; Drosophila S2 Gal4-VP16 UAS-luciferase, luminescence, 20 h; hit rate 3.5% among 310,000; AID 2546;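 also: Gal4-VP16 expression switched on by copper sulfate through the metallothionein promoter; potency is read from the fitted curve at half-maximal effect; nearly all actives have a fitted effect of over 50% in size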
# FBPA coupling cs: inhibits coupling enzyme system, counter-screen for aldolase hits | coupling enzyme system counterscreen, AmpLite Red fluorescence | activity change, negative = inhibition, % at 58.2 µM, hits read low | hit rate 0.67% among 290,000; in the data active = activity change below about -30%
#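 Fluorescence at 525 nm excitation and 598 nm emission measured inhibition of the coupled detection system without aldolase. Compounds (at 57.5 uM final) were preincubated 10 min at room temperature with coupling enzyme reagent before a 20 min substrate/AmpLite Red step.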
# GALK inhibitor: galactokinase (human) inhibition; P51570; hit rate 0.007% among 270,000; Potency, µM (doses to about 57.5 µM), without a hit: at the highest dose activity change, negative = inhibition, hits mostly inhibitors; Purified GALK, Kinase-Glo residual ATP luminescence; also: potency is read from the fitted curve at half-maximal effect
#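 Human GALK (5 nM) with 35 uM ATP and 100 uM galactose in 20 mM HEPES pH 8.0, 5 mM MgCl2, 60 mM NaCl, 1 mM DTT, 0.01% BSA. After 1 h at room temperature, leftover ATP was read by Kinase-Glo Plus luminescence.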
# TrxR1 inh: rat TrxR1 inhibition; O89049; recombinant rTrxR1, NADPH fluorescence consumption, selenite substrate; Potency, µM (highest dose often 114 µM), inactives show top-dose activity change, negative = inhibition, most hits filed as inhibitors; hit rate 1% among 390,000; AID 588453; also: potency is read from the fitted curve at half-maximal effect; nearly all actives have a fitted effect of over 65% in size
#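 Rat TrxR1 (90 nM in the dispensed reagent) was pre-reduced with 400 uM NADPH for 5 min at room temperature, then incubated with compound for 15 min. After 400 uM selenite was added, NADPH fluorescence (Ex 340/Em 450 nm) was followed for 8 min.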
# An asterisk follows results filed as active; ? = inconclusive; . = no result given; ! = a repeat was not active; [ ] = dose if it differs, or a comment. Unless noted, calls follow the shape of the dose curve; as a rule, active = well fitted curve in the direction sought with a large enough effect; inconclusive = small, poorly fitted or top-dose-only effect, or another doubt; inactive = no such curve, though single readings can be large; an effect the other way counts as inactive or inconclusive. % is scaled to controls: 0 for no effect and ±100 for the full control effect.
SMILES,RORgamma inh,TrxR1 substrate,VP16 counter,FBPA coupling cs,GALK inhibitor,TrxR1 inh
COc1ccc(-c2ccnc3nc(Sc4ncc(C(F)(F)F)cc4Cl)nn23)cc1,1.5%,409.3%,-7.2%,-5.9,0.9%,107.1%
CCC(C)(C)n1nnnc1C(C(C)C)N(CCN1CCOCC1)Cc1cc2cccc(C)c2[nH]c1=O (configuration not stated),-18.4%,5.2%,6.4%,-0.9,-3.6%,?
Cc1ccc(OCc2nc(-c3ccccn3)n[nH]2)cc1,3.16µM*,-8.7%[57.1 µM],5.01µM*,-6.4,-2.5%,-0.3%[57.1 µM]
Cc1cc(C)c(C(=O)/C=C/c2ccc3c(c2)OCO3)c(=O)[nH]1,19.7%,-14.6%[57.1 µM],-3.3%,-7.3,3.6%,26.1%[57.1 µM]
Clc1cccc(CN2CCN(c3ncccn3)CC2)c1Cl,0.7%,-8.3%,4.2%,-0.2,6.1%,19.0%[11.4 µM]
C=CCNC(=S)Nc1cc(Cl)ccc1OC,12.6µM*,-7.2%,?,2.8,-1.7%,-17.6%
Cc1nn2c(nc1=O)NNC2(C)C(C)(C)C (configuration not stated),11.2µM*,9.7%,-13.8%,-0.4,1.1%,13.9%
Cc1cc(N2CCOCC2)n2nc(-c3cccc(F)c3)cc2n1,-26.1%,78.5%,1.3%,6.5,-1.6%,35.6%
CCC(Sc1ccc2nnc(-c3ccc(F)cc3)n2n1)C(=O)OC (configuration not stated),20µM*,28.4%,-0.4%,3.0,-1.0%,30.7%
O=C(N/N=C/C=C/c1ccccc1)c1cc2c(ccc3ccccc32)o1,7.08µM*,10.2%,?,0.0,-5.4%,6.6%
CCC1(C)Cc2c(sc3nc(SC)nc(NCCN(C)C)c23)CO1 (configuration not stated),9.5%,4.6%,14.3%[0.365 µM],1.8,1.0%,9.4%
O=[N+]([O-])c1ccccc1/C=N/n1c(C2CCCCC2)n[nH]c1=S,?,-5.3%,35.5µM*,-2.6,-0.3%,?
CCCn1c(SCC(=O)NCC2CCCO2)nc2c1c(=O)n(C)c(=O)n2C (configuration not stated),-3.5%,-4.7%,-6.9%,2.0,-1.0%,9.2%
O=C(NC(=S)NCCOCc1ccc(Cl)cc1)c1cccnc1,11.2µM*,2.6%,17.8µM*,0.7,1.2%,3.2%
COc1cccc(CNC(=O)CCl)c1,-17.9%,6.8%[57.1 µM],-10.5%,-0.7,0.7%,8.3%[57.1 µM]
COC(=O)c1nc2n(n1)C(c1cccc(Cl)c1)C1=C(CC(C)(C)CC1=O)N2 (configuration not stated),-9.2%,-7.2%,2.1%,-0.4,1.8%,2.6%
COc1ccc(OC)c(NC(=S)N2CCCC2)c1,-5.7%,5.8%,2.7%,.,-10.5%,-0.7%
N=C1N(/N=C/c2ccccc2)C(=Nc2ccccc2)C(=S)N1c1ccccc1,4.47µM*,2.8%,5.01µM*,2.1,-5.1%,-7.2%
CCn1c(-c2cccc(Br)c2)n[nH]c1=S,10µM*,6.3%[57.1 µM],7.08µM*,6.3,0.4%,-19.0%[57.1 µM]
Cc1sc2nc(CN(Cc3cccs3)C(=O)C3CC3)[nH]c(=O)c2c1C,11.2µM*,-1.6%[57.1 µM],-28.6%,3.2,0.5%,5.5%[2.29 µM]
Cc1ccc(Nc2nc(=O)c3cccnc3s2)cc1,40.4%,-12.8%,20.3%,-8.7,1.5%,10.1%
CC(=O)N1CCOc2ccc(S(=O)(=O)N3CCC(C(=O)Nc4ccc(C)cc4C)CC3)cc21,15.3%,9.3%,6.8%,.,-6.3%,23.2%
COc1ccc(C(C)=O)cc1CSc1nc2ccccc2o1,-18.6%,-8.5%,?,-4.9,-0.9%,-9.6%
COc1ccc2[nH]cc(CCNc3ncncc3-c3cccc(NS(C)(=O)=O)c3)c2c1,5.0%,.,-1.3%,2.2,.,.
O=C(NCC1(c2ccccc2)CCCC1)C(=O)NCC1(c2ccccc2)CCCC1,4.5%,-6.9%,5.2%,1.3,3.0%,-13.0%
SMILES,RORgamma inh,TrxR1 substrate,VP16 counter,FBPA coupling cs,GALK inhibitor,TrxR1 inh
CCc1nnc(NC(=O)CSc2nccn2-c2cc(C)cc(C)c2)s1,17.8µM*,4.8%[57.1 µM],?,-2.1,-0.6%,19.8%[57.1 µM]
O=c1[nH]cnc2sc3c(c12)CCCCC3,19.2%,-16.1%,-5.1%,1.3,9.9%,-26.6%
O=C(CN1CCCCCCC1)Nc1cccc(Cl)c1Cl,-9.9%,3.6%,-9.1%,-0.8,-2.3%,14.1%
O=C(NNC(=S)NC(=O)c1cccs1)c1ccc(NC(=O)c2ccccc2)cc1,4.47µM*,-9.8%,6.31µM*,-0.8,-0.6%,-18.2%
CCN(CC)CCn1c(NCc2cccc(OC)c2)nc2ccccc21,5.62µM*,12.1%[57.1 µM],-8.1%,0.3,2.6%,24.3%[57.1 µM]
CCOc1ccc(Nc2nnc(SCc3nc4ccccc4c(=O)[nH]3)s2)cc1,11.1%,-2.7%,-0.6%,2.4,-1.9%,15.9%
CCN1CCCc2cc(CN(CCN3CCOCC3)C(=S)Nc3cccc(OC)c3)ccc21,7.08µM*,-0.1%,-3.2%[10 µM],-5.1,-0.1%,4.3%
COc1cccc(N/C=C/C(=O)c2ccc(Cl)cc2)c1,10µM*,-7.7%,12.6µM*,-3.7,1.2%,11.1%[57.1 µM]
O=C(CN1C(=O)NC2(CCCCC2)C1=O)N1CCN(S(=O)(=O)/C=C/c2ccccc2)CC1,.,-10.9%,.,.,.,-5.6%
O=C(CSc1nc2ccccc2c(=O)[nH]1)c1ccc(O)c(O)c1,-29.7%,-16.8%,-7.3%,-2.2,-4.3%,50.1µM*
COc1ccc(N=Nc2nc(-c3ccccc3)c(-c3ccccc3)[nH]2)cc1,2.24µM*,-20.5%[57.1 µM],2.82µM*,1.1,0.8%,20.1%[57.1 µM]
CNC(=S)N1CCC(NC(=O)C23CC4CC(CC(C4)C2)C3)CC1,1.8%,-3.2%,-7.3%,-0.1,-1.0%,5.5%[57.1 µM]
CCC(=O)N1CCN(c2ccc(NC(=S)NC(=O)c3ccc(OC)c([N+](=O)[O-])c3)cc2)CC1,7.08µM*,0.5%,5.01µM*,0.1,1.3%,-39.5%
CC(NC(=S)Nc1ccc(F)cc1)c1ccccc1 (configuration not stated),7.08µM*,2.7%[2.29 µM],7.94µM*,0.2,6.3%,10.6%[57.1 µM]
CCOc1cc(C2/C(=C(/O)c3ccc(OC)cc3)C(=O)C(=O)N2CC2CCCO2)ccc1O (configuration not stated),-2.3%,-6.4%,-8.9%,4.1,-1.0%,6.4%
O=C(O)CCC(=O)c1ccc2c(c1)OCCO2,-10.8%,2.5%,-2.9%,4.5,0.2%,16.0%
O=C(Nc1cccc(Cl)c1)N(CCN1CCOCC1)Cc1ccccc1F,?,-1.7%,8.9%,0.4,-1.8%,5.0%
CCc1ccccc1OCC(=O)Nc1cccc(S(=O)(=O)NC2=NCCCCC2)c1,.,-2.9%,.,.,.,17.0%
O=C(CCc1ccc(O)c(O)c1)NNC(=S)NCCc1ccccc1,-23.3%,-5.5%,-5.3%,2.0,-1.3%,-11.4%
COc1ccc(C2=CC3=C(Br)C(=O)C(C)(OC(=O)c4cccs4)C(=O)C3=CO2)cc1 (configuration not stated),1.9%,-12.5%,0.1%,-0.3,.,50.1µM*
O=C(/C=C/c1ccco1)N(Cc1cccc(Br)c1)C1CCS(=O)(=O)C1 (configuration not stated),10.4%,8.6%[57.1 µM],7.2%,1.6,.,10µM*
CCC[C@@H]1C[C@@]1(CCC)C(NC(=O)c1ccco1)c1ccc(Cl)cc1 (some centres not stated),-0.7%,.,3.7%,0.1,.,.
